Test results: the supplement of paper PMC8728848
This excerpt belongs to a sample that is enriched for the strongest signals.

Tests used:
Assay in all cases: glycan array binding signal (z-score within array); higher = stronger binding
Conditions in all cases: glycan notation: IUPAC condensed, linker removed
[1] = target: Fuc(a1-2)Gal
Procedure, shortened: (§1)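 The binding signal is a Z-score computed within each array and averaged over linkers. Arrays of the same protein sequence at different concentrations or buffers were also averaged together. Data originate from 3228 arrays in the Consortium for Functional Glycomics database, kept only where the protein sequence was available.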

[2] = target: Fuc(a1-2)Gal(b1-3)GlcNAc(b1-3)[Fuc(a1-2)Gal(b1-3)GlcNAc(b1-6)]GalNAc
Procedure, shortened: as §1

[3] = target: Fuc(a1-2)Gal(b1-4)GlcNAc(b1-3)Gal(b1-4)GlcNAc(b1-2)Man(a1-3)[Fuc(a1-2)Gal(b1-4)GlcNAc(b1-3)Gal(b1-4)GlcNAc(b1-2)Man(a1-6)]Man(b1-4)GlcNAc(b1-4)GlcNAc
Procedure, shortened: as §1

[4] = target: Fuc(a1-2)[Gal(a1-3)]Gal(b1-4)[Fuc(a1-3)]Glc
Procedure, shortened: as §1

[5] = target: Fuc(a1-3)[Gal(b1-4)]GlcNAc(b1-2)Man(a1-3)[Fuc(a1-3)[Gal(b1-4)]GlcNAc(b1-2)Man(a1-6)]Man(b1-4)GlcNAc(b1-4)[Fuc(a1-6)]GlcNAc
Procedure, shortened: as §1

[6] = target: Fuc(a1-3)[Gal(b1-4)]GlcNAc(b1-6)[Gal(b1-3)GlcNAc(b1-3)]Gal(b1-4)Glc
Procedure, shortened: as §1

[7] = target: Fuc(a1-3)[GalNAc(b1-4)]GlcNAc
Procedure, shortened: as §1

[8] = target: Fuc(a1-4)GlcNAc
Procedure, shortened: as §1

[9] = target: Gal(a1-3)Gal(b1-3)GlcNAc(b1-2)Man
Procedure, shortened: as §1

[10] = target: Gal(a1-3)Gal(b1-3)GlcNAc(b1-6)GalNAc
Procedure, shortened: as §1

[11] = target: Gal(a1-3)Gal(b1-4)GlcNAc(b1-6)GalNAc
Procedure, shortened: as §1

[12] = target: Gal(a1-4)Gal(b1-3)GlcNAc(b1-2)Man(a1-3)[Gal(a1-4)Gal(b1-3)GlcNAc(b1-2)Man(a1-6)]Man(b1-4)GlcNAc(b1-4)GlcNAc
Procedure, shortened: as §1

[13] = target: Gal(b1-3)GlcNAc(b1-2)[Gal(b1-3)GlcNAc(b1-6)]Man(a1-6)[Gal(b1-3)GlcNAc(b1-2)Man(a1-3)]Man(b1-4)GlcNAc(b1-4)GlcNAc
Procedure, shortened: as §1

[14] = target: Gal(b1-4)GlcNAc(b1-2)Man
Procedure, shortened: as §1

[15] = target: Gal(b1-4)GlcNAc(b1-2)Man(a1-6)Man(b1-4)GlcNAc(b1-4)GlcNAc
Procedure, shortened: as §1

[16] = target: Gal(b1-4)GlcNAc(b1-2)Man(a1-6)[Man(a1-3)]Man(b1-4)GlcNAc(b1-4)GlcNAc
Procedure, shortened: as §1

[17] = target: Gal(b1-4)GlcNAc(b1-2)[Gal(b1-4)GlcNAc(b1-6)]Man(a1-6)[GlcNAc(b1-4)][Gal(b1-4)GlcNAc(b1-2)[Gal(b1-4)GlcNAc(b1-4)]Man(a1-3)]Man(b1-4)GlcNAc(b1-4)[Fuc(a1-6)]GlcNAc
Procedure, shortened: as §1

[18] = target: Gal(b1-4)GlcNAc(b1-3)Gal(b1-3)GlcNAc
Procedure, shortened: as §1

[19] = target: Gal(b1-4)GlcNAc(b1-3)Gal(b1-4)GlcNAc(b1-2)[Gal(b1-4)GlcNAc(b1-3)Gal(b1-4)GlcNAc(b1-6)]Man(a1-6)[Gal(b1-4)GlcNAc(b1-3)Gal(b1-4)GlcNAc(b1-2)Man(a1-3)]Man(b1-4)GlcNAc(b1-4)GlcNAc
Procedure, shortened: as §1

[20] = target: Gal(b1-4)GlcNAc(b1-3)Gal(b1-4)GlcNAc(b1-3)Gal(b1-4)GlcNAc(b1-2)Man(a1-3)[Gal(b1-4)GlcNAc(b1-3)Gal(b1-4)GlcNAc(b1-3)Gal(b1-4)GlcNAc(b1-2)Man(a1-6)]Man(b1-4)GlcNAc(b1-4)[Fuc(a1-6)]GlcNAc
Procedure, shortened: as §1

[21] = target: Gal(b1-4)GlcNAc(b1-3)Gal(b1-4)GlcNAc(b1-3)Gal(b1-4)GlcNAc(b1-2)[Gal(b1-4)GlcNAc(b1-3)Gal(b1-4)GlcNAc(b1-3)Gal(b1-4)GlcNAc(b1-6)]Man(a1-6)[Gal(b1-4)GlcNAc(b1-3)Gal(b1-4)GlcNAc(b1-3)Gal(b1-4)GlcNAc(b1-2)Man(a1-3)]Man(b1-4)GlcNAc(b1-4)[Fuc(a1-6)]GlcNAc
Procedure, shortened: as §1

[22] = target: Gal(b1-4)GlcNAc(b1-3)Gal(b1-4)GlcNAc(b1-3)Gal(b1-4)GlcNAc(b1-3)Gal(b1-4)GlcNAc(b1-3)Gal(b1-4)GlcNAc(b1-2)Man(a1-3)[Gal(b1-4)GlcNAc(b1-3)Gal(b1-4)GlcNAc(b1-3)Gal(b1-4)GlcNAc(b1-3)Gal(b1-4)GlcNAc(b1-3)Gal(b1-4)GlcNAc(b1-2)Man(a1-6)]Man(b1-4)GlcNAc(b1-4)GlcNAc
Procedure, shortened: as §1

[23] = target: Gal(b1-4)GlcNAc(b1-3)Gal(b1-4)GlcNAc(b1-6)[Gal(b1-3)]GalNAc
Procedure, shortened: as §1

[24] = target: Gal(b1-4)GlcNAc(b1-3)Gal(b1-4)[Fuc(a1-3)]GlcNAc(b1-3)Gal(b1-4)[Fuc(a1-3)]GlcNAc
Procedure, shortened: as §1

B1: SP15308F-bth-333-19-333 (Bacteroides thetaiotaomicron) (protein)
chain: SCNNEWESEQYVQMVSFKAPVNAQGVTPIYIRYKPEGKVTYQLPLIVSGSTMNSKDLNVHVGLDLDTLDVLNVEHFGSRKELFFKPLENKYYEFPETVQIPAGECTSLLPIDFALKDLDQVDKWVLPLAIQSNDPSHNYQANPRKFYRRAMLRISPFNDYSGQYSATAYKVYFKGNEKEAIVPEYHTSYVIDDKTIFFYAGLIDIDRLDRKYYKIKFEFTEEKIDLQTRKLKISSDNEDINLVVKGQPSYTVEEEMDATRPYLKHIYVTINNLEYEFTDYTSVPGYPLEYVVKGSLTMERKINTQIPDEDQAIEW
glycan array binding signal (z-score) [1]: -0.518 | glycan array binding signal (z-score) [2]: 0.606 | glycan array binding signal (z-score) [3]: 3.55 | glycan array binding signal (z-score) [4]: -0.455 | glycan array binding signal (z-score) [5]: -0.717 | glycan array binding signal (z-score) [6]: 0.652 | glycan array binding signal (z-score) [7]: 6.34 | glycan array binding signal (z-score) [8]: 7.35 | glycan array binding signal (z-score) [9]: 0.13 | glycan array binding signal (z-score) [10]: -1.04 | glycan array binding signal (z-score) [11]: -0.976 | glycan array binding signal (z-score) [12]: -1.15 | glycan array binding signal (z-score) [13]: 0.375 | glycan array binding signal (z-score) [14]: 2.88 | glycan array binding signal (z-score) [15]: -1.02 | glycan array binding signal (z-score) [16]: -0.531 | glycan array binding signal (z-score) [17]: 0.062 | glycan array binding signal (z-score) [18]: -0.026 | glycan array binding signal (z-score) [19]: -0.769 | glycan array binding signal (z-score) [20]: 1.45 | glycan array binding signal (z-score) [21]: 0.279 | glycan array binding signal (z-score) [22]: 3.23 | glycan array binding signal (z-score) [23]: -0.045 | glycan array binding signal (z-score) [24]: 0.753
